# Compound activity as filed in PubChem BioAssay.
# Pf growth 48h: P. falciparum growth inhibition at 48 hours (one generation); P. falciparum luciferase growth in erythrocytes, 48 h; Potency, µM (doses to about 28.7 µM), for inactives: at the highest dose activity change, negative = inhibition, actives largely listed as inhibitors; actives 5.9% (n = 310,000); note: potency is the fitted concentration of half-maximal effect; % is set by controls: 0 for no effect and ±100 for the full control effect
#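 Here the parasites carry a stable luciferase gene and grow inside erythrocytes in Albumax-based RPMI medium with compound for one erythrocytic cycle. Activity is scored as loss of luminescent signal.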
# Pf growth 96h: P. falciparum growth inhibition at 96 hour, primary screen for plastid delayed-death inhibitors; P. falciparum luciferase reporter growth, 96 h; Potency, µM (titrated, usually from 28.7 µM), for inactives: at the highest dose activity change, negative = inhibition, actives largely listed as inhibitors; actives 6.9% (n = 320,000); AID 504834; note: potency is the fitted concentration of half-maximal effect; % is set by controls: 0 for no effect and ±100 for the full control effect
#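 P. falciparum expressing integrated firefly luciferase, in erythrocytes at 2% hematocrit, 0.05% parasitemia, incubated with compounds 96 h at 37 C, 5% CO2. Growth inhibition read as loss of luminescence; two-generation exposure targets delayed-death apicoplast inhibitors.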
# Cycloheximide cs: counter-screen for Shiga toxin inhibitors: cycloheximide protein synthesis inhibition | actives 12% (n = 300,000) | AID 2314 | max response, % | cell reporter, cycloheximide protein synthesis inhibition counterscreen; in the data active = max response mostly above about 13%, no sharp cut-off; inactive = mostly below about 14%; note: read at 38.3 µM for the half of the compounds with a filed dose; 0% is about no effect
# Shiga inhibitor: Shiga toxin inhibition; Vero cells, Shiga toxin protein synthesis inhibition reporter; inhibition, % at 38.7 µM; actives 9.2% (n = 290,000); in the data active = inhibition mostly above about 28%, no sharp cut-off; inactive = mostly below about 43%; note: 0% is about no effect
# HCV inh: HCV inhibition. Huh7.5.1 HCVcc-Cre infection, luciferase reporter, 44 h. Potency, µM (titrated, usually from 41.8 µM), for inactives: at the highest dose activity change, negative = inhibition, most hits filed as inhibitors. actives 3.4% (n = 340,000); note: potency is the fitted concentration of half-maximal effect; % is set by controls: 0 for no effect and ±100 for the full control effect
#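 Seed cells (1,000/well) for 4 h; treat with compound and infect with HCVcc-Cre, moi about 0.5. Incubate 44 h, then detect luciferase activity.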
# HCMV antiviral: human cytomegalovirus inhibition. actives 4.5% (n = 410,000). HFF cells, HCMV-luciferase reporter, 72 h; active compounds read low. activity change, negative = inhibition, % at 57.5 µM; in the data active = activity change below about -60%; inconclusive = no clear call, values can overlap the other calls; inactive = above about -39%; note: % is set by controls: 0 for no effect and ±100 for the full control effect
#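 Two compound doses tested in HFFs infected with HCMV-luciferase, MOI 1 PFU/cell, 72 h at 37C. Lysate luminescence read with OneGlo; data normalized against buffer-only and 10uM Salinomycin inhibitor controls.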
# HCV inh confirm: HCV inhibition, cherry-pick confirmation | HCVcc-Cre infectious virus cell assay, luciferase, inhibition | actives 78% (n = 640) | shares compounds with HCV inh | Potency, µM (doses to about 41.8 µM), without a hit: top-dose activity, negative = inhibition, hits mostly inhibitors | AID 720575; note: potency is the fitted concentration of half-maximal effect; nearly all actives have a fitted effect of over 80% in size
# HCV cytotox: counter-screen for HCV inhibitors: host cell cytotoxicity; shares compounds with HCV inh; HCV host cell line cytotoxicity counterscreen; Potency, µM (series often up to 41.8 µM), inactives show at the top dose activity change, negative = cytotoxicity, actives largely listed as inhibitors; actives 22% (n = 640);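 note: potency is the fitted concentration of half-maximal effect; 44 h compound exposure; % is set by controls: 0 for no effect and ±100 for the full control effect; nearly all actives have a fitted effect of over 55% in size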
# * hit, by the source's call; ? = inconclusive; . = not tested or not shown; [ ] = another dose, or the depositor's remark. Hits are enriched below; roughly 21% of the tested compounds scored in any of these assays. Unless noted, calls come from the whole dose curve; as a rule, active = well fitted curve in the direction sought with a large enough effect; inconclusive = small, poorly fitted or top-dose-only effect, or another doubt; inactive = no such curve, though single readings can be large; an effect the other way counts as inactive or inconclusive.
SMILES,Pf growth 48h,Pf growth 96h,Cycloheximide cs,Shiga inhibitor,HCV inh,HCMV antiviral,HCV inh confirm,HCV cytotox
COc1cc2c(NCCCCCCO[N+](=O)[O-])ncnc2c(OC)c1OC,.,.,.,.,.,-25.0,.,.
S=C(NCCCN1CCOCC1)N1CCN(c2nc(-c3ccc(Cl)cc3)cs2)CC1,9.6%,10.5%,-3.1,4.6,3.16µM*,-90.9*,7.05µM*,28µM*
COc1ccc(NC(=O)c2nnn(CC(=O)Nc3cc(C)cc(C)c3)c2N)c(OC)c1,.,.,.,.,.,10.6,.,.
C=CC(=O)Nc1cccc(Oc2cc(Cl)nc3[nH]ccc23)c1,.,.,.,.,?,-17.5,.,.
CC(C)N(C(=O)Nc1ccc2nsnc2c1)C(C)C,-17.9%,?,18.4,35.5,4.47µM*,-101.3*,-16.3%,35.4%
CCCCN(C(C)=O)c1ccc2c(c1)C1CC2CCN1C(=O)OCc1ccccc1 (stereo not given),.,.,.,.,3.55µM*,?,3.96µM*,7.91µM*
O=C(NCc1ccco1)c1ccc(OC2CCN(Cc3ccccn3)CC2)cc1,.,.,.,.,.,-16.9,.,.
O=[N+]([O-])c1ccc(/C=[N+](\[O-])[C@@H]2CCCC[C@@H]2/[N+]([O-])=C/c2ccc([N+](=O)[O-])o2)o1,-2.6%[0.00184 µM],?,6.6,17.3,?,-98.1*,?,?
Cc1ccc(NCC(=O)N/N=C\c2ccc([N+](=O)[O-])o2)cc1,?,5.22µM*,0.9,-5.0,3.16µM*,-82.4*,14.1µM*,?
COc1ccc(/C=C2\CN(Cc3ccccc3)C/C(=C\c3ccc(OC)cc3OC)C2=O)c(OC)c1,?,?,-1.4,-7.2,?,-13.3,.,.
Cc1cnc[nH]1,33.0%,5.3%,.,.,-60.7%,-22.3,8.6%,-6.5%
CCOc1cccc2sc(N(CCN(C)C)C(=O)c3ccc4c(c3)OCCO4)nc12,-18.9%,?,-0.8,-17.9,.,-31.9,.,.
O=C(CSc1nc2nn(-c3ccccc3)c(=O)c-2c2n1CCCCC2)Nc1ccccc1[N+](=O)[O-],?,6.57µM*,.,.,?,-36.4,14.1µM*,34.8%
CCN(Cc1ccccc1)c1ccc(/C=N/NC(=O)c2cccc(S(=O)(=O)N3CCOCC3)c2)cc1,?,?,-2.6,-9.0,?,?,5.6µM*,-34.4%
CCN1CCN(c2ccc(NC(=O)c3cccc(OCc4ccccc4)c3)cc2)CC1,.,-101.8%,3.7,8.1,4.47µM*,-15.5,8.87µM*,7.3%
O=C(NNC(=O)c1ccccc1-c1ccccc1C(=O)O)c1cccc([N+](=O)[O-])c1,9.4%,17.1%,0.4,-3.2,-0.3%,12.9,.,.
O=C(CC1(O)C(=O)N(CCc2ccccc2)c2ccccc21)c1ccccn1 (stereo not given),0.5%,-11.4%,-1.9,-5.6,12.9%,-21.7,.,.
Cc1cccc(C2NC(=O)c3ccccc3N2)c1 (stereo not given),.,.,.,.,9.6%,53.5,.,.
O=C(/C=C/c1ccccc1)Nc1cccc(C(=O)NCCCCc2ccccc2)c1,.,.,.,.,2.51µM*,27.1,11.2µM*,7.6%
Cc1nn(CCC(=O)NC(C)C)c(=O)c2nn(-c3ccccc3)c(C)c12,.,.,.,.,.,5.3,.,.
Cc1cnc(NC(=O)C2CC(=O)N(c3cccc(Cl)c3)C2)s1 (stereo not given),2.3%,3.3%,-3.0,-7.8,3.16µM*,-99.1*,8.87µM*,3.53µM*
O=C(CSc1ccc(-c2cccnc2)nn1)N1CCCC1,-25.2%,-2.7%,2.1,10.5,11.6%,-28.0,.,.
CCOc1ccc(N2CC(NC(=O)c3ccco3)CC2=O)cc1 (stereo not given),.,.,.,.,.,52.2,.,.
O=C(c1ccccc1)N1CCC(c2nc(-c3ccc(S(=O)(=O)NCC4CCCO4)cc3)no2)CC1 (stereo not given),-19.7%,.,8.9,-15.7,2.82µM*,-89.5*,3.53µM*,8.87µM*
COCCN(C(=O)COC(=O)/C=C/c1ccc(OC)c(OC)c1)c1c(N)n(Cc2ccccc2)c(=O)[nH]c1=O,?,?,.,.,?,-28.7,?,27.1%
SMILES,Pf growth 48h,Pf growth 96h,Cycloheximide cs,Shiga inhibitor,HCV inh,HCMV antiviral,HCV inh confirm,HCV cytotox
CCOc1ccccc1C(=O)Nc1ccc2nc(N3CCN(c4ncccn4)CC3)cc(C)c2c1,.,.,.,.,2.24µM*,.,4.99µM*,-79.3%
CC(C)(C)NC(=O)NC(=O)CN1c2cccc3cccc(c23)S1(=O)=O,10.7%,12.9%,-2.6,-11.5,7.8%,31.2,.,.
COc1cc(NC(=O)Nc2cccc(Cl)c2)c(C(=O)O)cc1OC,0.7%,75.8%,-1.6,20.8,11.3%,0.0,.,.
O=C(OCc1cn([C@@H]2C[C@H](c3ccccc3)N(Cc3cccs3)C[C@H]2O)nn1)c1ccccc1,.,.,.,.,.,-9.9,.,.
COc1cc2c(cc1OC)C(C)N(C(=O)[C@@H](NC(=O)c1ccccc1)C(C)C)CC2 (stereo not given in full),0.0%,12.2%,-5.1,-2.9,1.41µM*,?,?,5.6%
COc1ccc([N+](=O)[O-])cc1NC(=O)C(C)Sc1nc(C)c(C)c(C)n1 (stereo not given),?,?,-0.9,17.2,5.62µM*,-6.8,12.5µM*,34.1%
Cc1ccc(-n2ncc3c(=O)n(-c4ccc(C)c(C)c4)c(C)nc32)cc1,-19.0%,106.6%,-4.2,3.8,-4.8%,?,.,.
COc1ccc(S(=O)(=O)NC(=O)C2(C)CCN2C(=O)Cc2cccc3ccccc23)cc1 (stereo not given),.,.,.,.,.,24.2,.,.
C[C@H](NC(N)=O)C(=O)Nc1ccc(N2CCOCC2)c(S(=O)(=O)Nc2ccc(Cl)cc2)c1,-19.1%,?,.,.,-1.0%,-39.9,.,.
COc1ccc2c(CC(=O)OCC(=O)Nc3cccc(C)c3)coc2c1,22.9%,-5.4%,.,.,25.0%,8.5,.,.
COc1cccc(C(=O)Nc2ccc3nc(N4CCOCC4)cc(C)c3c2)c1,14.7µM*,0.465µM*,-2.2,8.6,?,-9.2,2.8µM*,16.9%
O=[N+]([O-])c1cc2c(cc1[N+](=O)[O-])OCCOCCOCCOCCO2,-15.3%,-17.3%,-3.7,12.0,6.31µM*,90.4,?,-15.2%
S=C(S)N1CCCC1,10.4µM*,?,.,.,?,-35.6,25µM*,28µM*
CCOc1ccccc1NC1=C(Cl)C(=O)N(c2ccc(OC)cc2)C1=O,-4.4%,35.1%,0.5,13.2,8.7%,7.4,.,.
